Assay results reported in PubChem BioAssay (Tox21).
Results filed as inconclusive are left out. Where a call stands in place of a potency, no number is given. Calls of active or inactive are those of the source. The call rests on the fitted dose curve; in most records, active means well fitted curve in the direction sought with a large enough effect in the repeat runs; inconclusive means weak or mixed curves; inactive means no such curve, though single readings can be large; an effect the other way counts as inactive or inconclusive.

Legend:
[1] = qHTS assay to identify small molecule agonists of the RXR signaling pathway - cell viability counter screen (AID 1159529);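 further: HEK 293T cells carrying an RXR-alpha UAS beta-lactamase reporter; series mostly up to about 77 µM; nearly all actives have a fitted effect of over 50% in size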
How it was run: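 In this parallel viability measure, GeneBLAzer RXR-alpha HEK 293T cells (2% charcoal-stripped FBS) were given a 5 hr preincubation, treated with compounds 16 hr at 37 C, and read by CellTiter-Glo luminescence.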

[2] = qHTS assay to identify small molecule antagonists of the retinoid acid receptor (RAR) signaling pathway - cell viability counter screen (AID 1159551); further: nearly all actives have a fitted effect of over 35% in size
How it was run: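 Seed C3RL4 cells; next day add compound, then retinol to 1 uM final; incubate 6 h at 37 C; add CellTiter-Glo; read luminescence after 30 min at RT.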

[3] = qHTS assay to identify small molecule antagonists of the retinoic acid receptor (RAR) signaling pathway (AID 1159552; further: nearly all actives have a fitted effect of over 50% in size)
How it was run: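 C3RL4 RARE-luc cells, overnight plating; retinol 1 uM final added right after compound; 6 hr 37 C; luciferase read at 30 min RT.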

[4] = qHTS assay to identify small molecule agonists of the retinoic acid receptor (RAR) signaling pathway (AID 1159553)
How it was run: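 Activation of retinol signaling was monitored via a RARE luciferase reporter in C3RL4 cells. After 6 hr compound treatment at 37 C, detection reagent was added for 30 min at room temperature before luminescence reading.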

O=C(O)CCCCCCCCC(=O)O
outcome [1]: inactive | outcome [2]: inactive | outcome [3]: inactive

CC(=O)OCc1ccccc1
outcome [1]: inactive | outcome [2]: inactive | outcome [3]: inactive

CC(=O)CCC=C(C)C
outcome [1]: inactive | outcome [2]: inactive | outcome [3]: inactive

NCCN1CCNCC1
outcome [1]: inactive | outcome [2]: inactive | outcome [3]: inactive

CC(=O)c1ccc(O)cc1
outcome [1]: inactive

N#Cc1ccccc1
outcome [1]: inactive

C=C(C)[C@H]1CC=C(C)C(=O)C1
outcome [1]: inactive

C=CCCCCCCCCC(=O)O
outcome [1]: inactive

O=C(O)/C=C/C(=O)O
outcome [1]: inactive

COc1ccccc1OCC(O)CO (stereo unspecified)
outcome [1]: inactive | outcome [2]: inactive

CN/C(=C\[N+](=O)[O-])NCCSCc1csc(CN(C)C)n1
outcome [1]: inactive

CC(C)(C#N)c1cc(Cn2cncn2)cc(C(C)(C)C#N)c1
outcome [1]: inactive

O=[N+]([O-])c1ccc2nc[nH]c2c1
outcome [1]: inactive

COc1cc(OC)c(C(=O)CCCN2CCCC2)c(OC)c1
outcome [1]: inactive | outcome [2]: inactive

CCCCCCCC=O
outcome [1]: inactive

CC(=O)OCCOC(C)=O
outcome [1]: inactive

C=CCc1ccc(OC)c(OC)c1
outcome [1]: inactive | outcome [2]: inactive

CCNC(=S)NCC
outcome [1]: inactive | outcome [2]: inactive

CC(=O)OCc1ccco1
outcome [1]: inactive | outcome [2]: inactive | outcome [3]: inactive

COc1ccc(OC)cc1
outcome [1]: inactive

C[C@]12CC[C@@H]3c4ccc(O)cc4CC[C@H]3[C@@H]1C[C@@H](O)[C@@H]2O
outcome [1]: inactive

CCCCCCCCCCCC(=O)OC
outcome [1]: inactive

CCCOC(=O)c1ccccc1
outcome [1]: inactive

O=C1C(c2[nH]c3ccccc3c2O)=Nc2ccccc21
outcome [1]: inactive | outcome [2]: inactive | outcome [3]: inactive

COc1ccc(C)cc1N
outcome [1]: inactive | outcome [2]: inactive | outcome [3]: inactive

CC(C)=CCl
outcome [1]: inactive | outcome [2]: inactive

CN(C)c1ccc(O)c2c1C[C@H]1C[C@H]3[C@H](N(C)C)C(=O)C(C(N)=O)=C(O)[C@@]3(O)C(=O)C1=C2O
outcome [1]: inactive

CCO[Si](CCCN)(OCC)OCC
outcome [1]: inactive

OC1C(O)C(O)C(O)C(O)C1O (stereo unspecified)
outcome [1]: inactive

COCCCN
outcome [1]: inactive | outcome [2]: inactive

C[Si]1(C)O[Si](C)(C)O[Si](C)(C)O[Si](C)(C)O1
outcome [1]: inactive | outcome [2]: inactive

CC(C)OP(=O)(CP(=O)(OC(C)C)OC(C)C)OC(C)C
outcome [1]: inactive

CCCCC(C=O)CC (stereo unspecified)
outcome [1]: inactive | outcome [2]: inactive | outcome [3]: inactive

COc1ccc(N)c(C)c1
outcome [1]: inactive | outcome [2]: inactive

C=CC(C)CCCC(C)(C)O (stereo unspecified)
outcome [1]: inactive | outcome [2]: inactive | outcome [3]: inactive

CCc1ccccc1CC
outcome [1]: inactive | outcome [2]: inactive

CCO[Si](CCC#N)(OCC)OCC
outcome [1]: inactive | outcome [2]: inactive

CCCCCCCCCCO
outcome [1]: inactive | outcome [2]: inactive | outcome [3]: inactive | Potency [4]: inactive

O=C1CCCC1
outcome [1]: inactive | outcome [2]: inactive | outcome [3]: inactive | Potency [4]: inactive

N[C@H](Cc1c[nH]c2ccccc12)C(=O)O
outcome [1]: inactive | outcome [2]: inactive | outcome [3]: inactive

C=Cc1ccc(C)cc1
outcome [1]: inactive | outcome [2]: inactive | outcome [3]: inactive

CCCCCCCCCCN
outcome [1]: inactive | outcome [2]: inactive | outcome [3]: inactive | Potency [4]: inactive

CCCCCCCO
outcome [1]: inactive | outcome [2]: inactive | outcome [3]: inactive

CCCCCCCCCCCCCCCC(=O)OC(C)C
outcome [1]: inactive | outcome [2]: inactive | outcome [3]: inactive

O=C(O)c1cc2ccccc2cc1O
outcome [1]: inactive | outcome [2]: inactive | outcome [3]: inactive

CSc1ccc(Cl)cc1
outcome [1]: inactive | outcome [2]: inactive | outcome [3]: inactive | Potency [4]: inactive

CC(CCO)CC(C)(C)C (stereo unspecified)
outcome [1]: inactive | outcome [2]: inactive | outcome [3]: inactive | Potency [4]: inactive

O=C(O)Cn1c(=O)n(Cc2ccc(Br)cc2F)c(=O)c2ccc(Cl)cc21
outcome [1]: inactive | outcome [2]: inactive | outcome [3]: inactive

O=C(OCC1CCC2OC2C1)C1CCC2OC2C1 (stereo unspecified)
outcome [1]: inactive | outcome [2]: inactive | outcome [3]: inactive

NCCCCCCN
outcome [1]: inactive | outcome [2]: inactive | outcome [3]: inactive | Potency [4]: inactive

CCNc1cccc(C)c1
outcome [1]: inactive | outcome [2]: inactive | outcome [3]: inactive

COc1ccc([N+](=O)[O-])cc1N
outcome [1]: inactive | outcome [2]: inactive | outcome [3]: inactive

O=C1c2ccccc2CCc2ccccc21
outcome [1]: inactive | outcome [2]: inactive | outcome [3]: inactive

O=C(O)c1ccc(S(=O)(=O)N(Cl)Cl)cc1
outcome [1]: inactive | outcome [2]: inactive | outcome [3]: inactive | Potency [4]: inactive

NCCNCCN
outcome [1]: inactive | outcome [2]: inactive | outcome [3]: inactive | Potency [4]: inactive

CCOC(=O)n1ccn(C)c1=S
outcome [1]: inactive | outcome [2]: inactive | outcome [3]: inactive

C=CC[N+](C)(C)CC=C
outcome [1]: inactive | outcome [2]: inactive | outcome [3]: inactive

O=S(=O)(O)c1ccccc1
outcome [1]: inactive | outcome [2]: inactive | outcome [3]: inactive | Potency [4]: inactive

CN(C)c1ccc(Cc2ccc(N(C)C)cc2)cc1
outcome [1]: inactive | outcome [2]: inactive | outcome [3]: inactive | Potency [4]: inactive

COC(=O)CCCC(=O)OC
outcome [1]: inactive | outcome [2]: inactive | outcome [3]: inactive

CCOC(=O)c1ccc(N)cc1
outcome [1]: inactive | outcome [2]: inactive | outcome [3]: inactive

Cc1ccc([N+](=O)[O-])cc1S(=O)(=O)O
outcome [1]: inactive | outcome [2]: inactive | outcome [3]: inactive | Potency [4]: inactive

O=S(=O)(O)c1ccc(N=Nc2c(O)ccc3cc(S(=O)(=O)O)ccc23)cc1
outcome [1]: inactive | outcome [2]: inactive | outcome [3]: inactive | Potency [4]: inactive

NC(=S)NNC(N)=S
outcome [1]: inactive | outcome [2]: inactive | outcome [3]: inactive

CCCCCCC=O
outcome [1]: inactive | outcome [2]: inactive | outcome [3]: inactive | Potency [4]: inactive

COC(=O)c1cccnc1
outcome [1]: inactive | outcome [2]: inactive | outcome [3]: inactive | Potency [4]: inactive
